# Source: paper PMC12431657, “Discovery and mechanistic insights of dibenzoylmethane as a broad spectrum inhibitor of coronavirus” (PLOS Pathogens, 2025)
# System: HCoV-229E
# Set-up: species or system Huh-7
# Settings: 24 h, 10 µM; inhibitor
structure (smiles),measurement,value
C=C1C(=O)O[C@@H]2[C@H]3O[C@]3(C)CC/C=C(\C)CC[C@@H]12 [Parthenolide],229E Inhibition rate,24.7
